Drawing on ChEMBL document CHEMBL1961873, “Compounds: GSK PKIS; Assays: Nanosyn kinase panel” (2012), this text covers inhibition for 16 compounds.

Where “and” joins values, the source holds several entries; their conditions need not be identical. Identical values can stand only once.

For experiment [1], the target named is Tyrosine-protein kinase receptor UFO (Homo sapiens) (UniProt P30530). The note with it: at 1 µM.
Experiment [2] deals with Tyrosine-protein kinase Blk (Homo sapiens) (UniProt P51451). As to conditions: at 0.1 µM.
Experiment [3] shares this target. As to conditions: at 1 µM.
Experiment [4] addresses T1, Cytoplasmic tyrosine-protein kinase BMX (Homo sapiens) (UniProt P51813).
T1 sequence (whole entry): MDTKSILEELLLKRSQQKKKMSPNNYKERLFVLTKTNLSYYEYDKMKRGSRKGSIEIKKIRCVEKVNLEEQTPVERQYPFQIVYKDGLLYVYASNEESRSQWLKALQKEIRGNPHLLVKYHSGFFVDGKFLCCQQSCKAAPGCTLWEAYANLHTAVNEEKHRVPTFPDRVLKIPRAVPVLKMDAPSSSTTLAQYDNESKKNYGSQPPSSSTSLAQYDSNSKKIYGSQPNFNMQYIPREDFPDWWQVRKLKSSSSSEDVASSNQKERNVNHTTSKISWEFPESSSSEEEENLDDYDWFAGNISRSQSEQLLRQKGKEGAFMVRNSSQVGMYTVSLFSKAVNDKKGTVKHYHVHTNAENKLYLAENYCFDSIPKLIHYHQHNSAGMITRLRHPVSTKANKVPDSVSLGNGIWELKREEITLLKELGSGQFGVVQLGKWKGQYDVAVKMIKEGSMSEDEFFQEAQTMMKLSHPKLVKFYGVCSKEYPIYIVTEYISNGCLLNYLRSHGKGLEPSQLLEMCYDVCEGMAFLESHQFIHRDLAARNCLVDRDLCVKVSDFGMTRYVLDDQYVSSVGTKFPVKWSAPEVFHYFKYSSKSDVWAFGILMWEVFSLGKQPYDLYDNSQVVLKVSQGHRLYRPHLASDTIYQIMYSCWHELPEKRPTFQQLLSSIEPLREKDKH
The note with it: at 0.1 µM.

Experiment [5] addresses T1, Cytoplasmic tyrosine-protein kinase BMX (Homo sapiens). As to conditions: at 1 µM.
In experiment [6] the target is Protein-tyrosine kinase 6 (Homo sapiens) (UniProt Q13882). The note with it: at 0.1 µM.
The target is the same in experiment [7]. As to conditions: at 1 µM.
Experiment [8] deals with Tyrosine-protein kinase BTK (Homo sapiens) (UniProt Q06187). As to conditions: at 0.1 µM.
Experiment [9] has the same target. The note with it: at 1 µM.
Experiment [10] has as its target Tyrosine-protein kinase CSK (Homo sapiens) (UniProt P41240). The note with it: at 0.1 µM.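 Also: value given is the averaged percent inhibition of CSK kinase activity, from the GSK PKIS kinase inhibitor set screening panel.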

Chain of Protein-tyrosine kinase 6 (Homo sapiens) (Q13882 whole entry, looked up): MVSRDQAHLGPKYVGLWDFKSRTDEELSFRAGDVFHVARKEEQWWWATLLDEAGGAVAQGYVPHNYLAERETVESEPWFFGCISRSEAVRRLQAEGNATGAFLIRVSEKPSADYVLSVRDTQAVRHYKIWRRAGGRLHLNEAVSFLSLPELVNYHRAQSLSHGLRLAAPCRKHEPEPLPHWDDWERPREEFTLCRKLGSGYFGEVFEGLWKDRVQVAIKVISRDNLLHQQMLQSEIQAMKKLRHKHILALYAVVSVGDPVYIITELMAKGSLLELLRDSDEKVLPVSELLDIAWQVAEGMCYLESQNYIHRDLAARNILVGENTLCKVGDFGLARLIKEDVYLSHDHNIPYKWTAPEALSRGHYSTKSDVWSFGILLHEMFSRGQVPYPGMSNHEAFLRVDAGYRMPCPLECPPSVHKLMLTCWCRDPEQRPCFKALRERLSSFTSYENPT
Chain of Tyrosine-protein kinase Blk (Homo sapiens) (P51451 2-505 limits assumed): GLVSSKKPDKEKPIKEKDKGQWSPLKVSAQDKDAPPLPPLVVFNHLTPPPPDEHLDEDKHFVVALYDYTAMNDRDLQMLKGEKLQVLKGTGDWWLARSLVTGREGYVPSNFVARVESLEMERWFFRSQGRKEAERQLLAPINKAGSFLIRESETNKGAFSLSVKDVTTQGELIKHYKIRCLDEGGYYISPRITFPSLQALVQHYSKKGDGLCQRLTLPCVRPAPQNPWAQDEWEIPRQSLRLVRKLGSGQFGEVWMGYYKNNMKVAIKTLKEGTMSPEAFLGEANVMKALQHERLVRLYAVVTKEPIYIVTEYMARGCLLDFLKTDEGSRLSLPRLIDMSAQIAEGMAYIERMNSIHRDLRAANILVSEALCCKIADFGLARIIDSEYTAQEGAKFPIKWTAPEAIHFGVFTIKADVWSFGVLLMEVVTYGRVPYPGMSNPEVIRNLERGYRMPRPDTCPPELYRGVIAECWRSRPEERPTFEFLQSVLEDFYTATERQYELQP
Chain of Tyrosine-protein kinase receptor UFO (Homo sapiens) (P30530 whole entry): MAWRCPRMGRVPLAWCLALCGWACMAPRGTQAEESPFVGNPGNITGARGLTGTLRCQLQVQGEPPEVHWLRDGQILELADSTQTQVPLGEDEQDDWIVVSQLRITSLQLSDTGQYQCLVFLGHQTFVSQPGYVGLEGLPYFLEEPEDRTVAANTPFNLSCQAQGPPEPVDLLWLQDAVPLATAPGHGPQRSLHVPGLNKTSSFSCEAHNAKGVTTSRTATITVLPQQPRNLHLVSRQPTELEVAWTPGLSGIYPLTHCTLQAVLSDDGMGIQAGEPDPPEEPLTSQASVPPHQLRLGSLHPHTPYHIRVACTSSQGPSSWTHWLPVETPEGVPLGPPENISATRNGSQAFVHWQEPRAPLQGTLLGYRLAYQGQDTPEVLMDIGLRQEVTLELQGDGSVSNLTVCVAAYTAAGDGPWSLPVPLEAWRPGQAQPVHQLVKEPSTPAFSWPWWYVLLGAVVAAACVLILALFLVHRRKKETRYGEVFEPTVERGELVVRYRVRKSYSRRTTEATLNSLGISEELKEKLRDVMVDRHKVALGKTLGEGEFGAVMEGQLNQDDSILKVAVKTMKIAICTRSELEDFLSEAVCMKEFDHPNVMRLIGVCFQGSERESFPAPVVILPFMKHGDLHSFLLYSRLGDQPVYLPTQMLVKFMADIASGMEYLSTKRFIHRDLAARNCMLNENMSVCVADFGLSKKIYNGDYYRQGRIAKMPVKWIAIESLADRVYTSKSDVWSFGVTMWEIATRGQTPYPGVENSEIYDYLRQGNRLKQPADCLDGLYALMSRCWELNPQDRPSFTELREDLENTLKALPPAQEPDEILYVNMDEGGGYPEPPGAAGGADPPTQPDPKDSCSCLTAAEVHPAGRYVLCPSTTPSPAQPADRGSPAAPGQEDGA
Chain of Tyrosine-protein kinase CSK (Homo sapiens) (P41240 2-450 limits assumed): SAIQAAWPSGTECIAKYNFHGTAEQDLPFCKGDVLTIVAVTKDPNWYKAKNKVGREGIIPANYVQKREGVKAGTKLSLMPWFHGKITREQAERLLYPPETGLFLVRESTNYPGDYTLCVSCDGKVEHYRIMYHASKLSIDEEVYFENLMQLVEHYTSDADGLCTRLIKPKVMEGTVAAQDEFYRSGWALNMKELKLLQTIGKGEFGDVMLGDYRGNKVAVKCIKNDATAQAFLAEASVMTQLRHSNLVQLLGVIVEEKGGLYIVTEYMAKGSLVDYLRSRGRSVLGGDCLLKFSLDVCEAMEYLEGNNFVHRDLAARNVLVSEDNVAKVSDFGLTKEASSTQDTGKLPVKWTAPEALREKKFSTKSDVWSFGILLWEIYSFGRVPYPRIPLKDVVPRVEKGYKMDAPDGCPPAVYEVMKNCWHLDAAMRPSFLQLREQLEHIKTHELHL
Chain of Tyrosine-protein kinase BTK (Homo sapiens) (Q06187 whole entry): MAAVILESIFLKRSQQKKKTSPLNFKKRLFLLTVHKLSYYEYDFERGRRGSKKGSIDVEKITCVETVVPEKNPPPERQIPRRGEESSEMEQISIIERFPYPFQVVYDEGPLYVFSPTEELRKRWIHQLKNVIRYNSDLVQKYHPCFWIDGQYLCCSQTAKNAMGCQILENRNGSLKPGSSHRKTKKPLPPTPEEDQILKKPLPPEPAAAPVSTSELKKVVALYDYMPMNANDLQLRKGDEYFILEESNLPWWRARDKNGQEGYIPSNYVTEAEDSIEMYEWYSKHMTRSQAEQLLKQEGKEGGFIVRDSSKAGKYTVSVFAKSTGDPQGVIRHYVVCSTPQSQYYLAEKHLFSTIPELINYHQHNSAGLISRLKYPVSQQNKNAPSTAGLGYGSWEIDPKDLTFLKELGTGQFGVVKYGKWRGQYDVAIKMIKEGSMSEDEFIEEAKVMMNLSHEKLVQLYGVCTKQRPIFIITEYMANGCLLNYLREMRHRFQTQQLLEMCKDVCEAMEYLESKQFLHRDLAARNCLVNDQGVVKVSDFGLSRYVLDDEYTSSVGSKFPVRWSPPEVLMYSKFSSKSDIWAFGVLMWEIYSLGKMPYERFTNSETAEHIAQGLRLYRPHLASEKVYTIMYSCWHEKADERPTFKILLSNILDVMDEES

Take `CC(C)c1ccc(-c2cc(-c3c[nH]nc3-c3ccccn3)ccn2)cc1`: the inhibition in experiment [1] is 2.69%; in [2] it was 1.02%; in experiment [3], 0.42%; in experiment [4], -0.47%; in [5] it was 2.05%; in [6], -0.52%. Besides, the inhibition is 0.14% in experiment [7], -1.28% in experiment [8], -1.36% in experiment [9] and 1.02% in [10].

Consider `Cc1c2ccc(N(C)c3ccnc(Nc4cccc(S(N)(=O)=O)c4)n3)cc2nn1C`, for which the inhibition was 1.26% in [1]; 5.04% in [2]; 56.5% in [3]; -1.19% in experiment [4]; 17% in experiment [5]; 13.8% in experiment [6]. In addition, the inhibition in experiment [7] is 51.2%; in experiment [8] it was -2.88%; in experiment [9], 1.31%; in [10], 5.79%.

For the compound `COc1cccc(-n2ncc3c(N/N=C/c4ccc(C(=O)NCCN(C)C)cc4)ncnc32)c1`, the inhibition in [1] was determined as 40.9%; in experiment [2], 18.1%; in [3], 73%; in experiment [4] it was 9.47%; in experiment [5], 46.3%; in [6], 9.98%. The inhibition in experiment [7] was 53.4%; in experiment [8], 1.25%; in experiment [9] it was 1.98%; in experiment [10], 3.74%.

Consider `Nc1ncnc2occ(-c3ccc(NC(=O)Nc4cc(C(F)(F)F)ccc4F)cc3)c12`, for which the inhibition is 37.3% and 23.5% in experiment [1]; 4.09% and 1.25% in [2]; 39% and 23.5% in experiment [3]; 17.8% and 9.86% in experiment [4]; 69.5% and 57.2% in experiment [5]; 3.76% and -0.33% in experiment [6]. In addition, the inhibition in [7] is 4.26% and 3.06%; in experiment [8], 0.97% and 0.09%; in experiment [9], 5.11% and 1.18%; in experiment [10], 6.39% and 0.36%.

With `Cc1cc(O)cc(C)c1/C=C/c1cncc(C(=O)OC(C)(C)C)c1`, the inhibition was -3.72% in [1]; 4.36% in experiment [2]; 21.7% in [3]; 9.3% in experiment [4]; 47.3% in experiment [5]; 18.1% in [6]. In addition, the inhibition in experiment [7] was 67.5%; in experiment [8] it was 0.92%; in experiment [9] it was 12.8%; in experiment [10], 7.62%.

Take `CCN1CCC(C(=O)Nc2n[nH]c3nnc(-c4cccc(F)c4F)cc23)CC1`: the inhibition in experiment [1] is 2.22%; in [2], 0.62%; in experiment [3] it was 2.33%; in [4] it was -0.1%; in experiment [5] it was 1.04%; in [6], -0.63%. Besides, the inhibition in experiment [7] is -0.63%; in experiment [8], 0%; in experiment [9], -0.5%; in [10] it was 2.49%.

On to `N#Cc1ccc2c(-c3ccnc(NC4CC4)n3)c(-c3ccc(F)cc3)nn2c1`, for which the inhibition is -4.53% in experiment [1]; -1.08% in [2]; -3.55% in [3]; 1.17% in [4]; 2.56% in [5]; -1.17% in experiment [6]. The inhibition was 2.88% in experiment [7], -0.25% in experiment [8], -2.34% in [9] and 1.65% in experiment [10].

`COC(=O)Nc1nc2cc(Oc3ccc(NC(=O)Nc4ccccc4)cc3)ccc2[nH]1`: the inhibition in experiment [1] is -3.64%; in experiment [2] it was 2.65%; in [3], 3.63%; in [4] it was 3.17%; in experiment [5], 3.73%; in experiment [6], 1.45%. Also, the inhibition was 2.78% in experiment [7], 0.55% in [8], 0.58% in [9] and 4.95% in experiment [10].

On to `O=C(O[C@H]1CN[C@H](C#Cc2cc3ncnc(Nc4ccc5c(cnn5Cc5ccccc5)c4)c3s2)C1)N1CCOCC1`, for which the inhibition in [1] was 2.46%; in experiment [2] it was -0.69%; in experiment [3], 6.27%; in [4] it was -1.03%; in experiment [5] it was 2.39%; in experiment [6] it was 1.71%. Moreover, the inhibition was 2.7% in experiment [7], 2.14% in experiment [8], 1.05% in experiment [9] and -1.39% in [10].

Turning to `Cc1cc(O)cc(C)c1/C=C/c1cncc(C(N)=O)c1`, the inhibition in experiment [1] is -0.54%; in experiment [2], 3.77%; in [3], 23%; in experiment [4], 5.58%; in experiment [5], 37.5%; in experiment [6], 22.2%. For the same compound, the inhibition is 72.8% in [7], -0.17% in experiment [8], 2.64% in experiment [9] and 4.27% in [10].

Regarding `COc1cc2c(cc1Nc1nc(Nc3cccc(F)c3C(N)=O)c3cc[nH]c3n1)N(C(=O)CN1CCN(C(C)C)CC1)CC2`, the inhibition in experiment [1] is 2.45%; in experiment [2], -0.36%; in experiment [3] it was -0.42%; in [4] it was 2.26%; in experiment [5], 3.16%; in [6], -1.33%. In addition, the inhibition in experiment [7] was 3.54%; in experiment [8] it was -0.03%; in experiment [9], -1.36%; in experiment [10], -1.06%.

On to `CNC(=O)c1cncc(/C=C/c2ccccc2C)c1`, for which the inhibition in [1] is -5.59%; in experiment [2], 2.89%; in [3] it was 6.2%; in [4], 0.93%; in experiment [5], 16.1%; in [6], 4.25%. The inhibition in [7] came to 14.5%; in experiment [8], 0.03%; in [9], 1.29%; in [10], 4.87%.

Turning to `CCn1c(-c2nonc2N)nc2cncc(C(=O)NCCNC)c21`, the inhibition was -6.19% in [1]; 3.13% in [2]; 5.42% in [3]; 3.81% in experiment [4]; 5.15% in experiment [5]; 2.42% in experiment [6]. In addition, the inhibition in [7] was 5.45%; in experiment [8] it was -1.55%; in [9], 0.11%; in [10], 3.43%.

For the compound `Nc1nccc(-c2c(-c3ccc(F)cc3)ncn2C2CCNCC2)n1`, the inhibition in [1] was 8.06% and 1.45%; in [2] it was -1.45% and 0.8%; in experiment [3], -0.17% and 2.22%; in experiment [4] it was 1.14% and -5.53%; in [5], -1.15% and 0.2%; in experiment [6] it was -3.88% and 1.44%. The inhibition in experiment [7] was 2.01% and 4.41%; in [8], -0.49% and -0.93%; in [9], -0.59% and 0.22%; in experiment [10], -4.42% and 4.09%.

For `Fc1cccc(COc2ccc(Nc3ncncc3C#Cc3ccccc3)cc2Cl)c1`, the inhibition is -6.13% in experiment [1]; 3.22% in experiment [2]; 3.19% in experiment [3]; -2.36% in experiment [4]; 5.09% in experiment [5]; 6.04% in experiment [6]. Besides, the inhibition in experiment [7] stood at 7.36%; in experiment [8], 1.18%; in experiment [9] it was 0.79%; in experiment [10], 2.79%.

As for `CN1CCC(n2cnc(-c3ccc(F)cc3)c2-c2ccnc(NCCO)n2)CC1`, the inhibition is -5.39% in experiment [1]; 3.74% in experiment [2]; 2.11% in experiment [3]; -6.22% in experiment [4]; 4.95% in experiment [5]; 3.29% in experiment [6]. Moreover, the inhibition in [7] worked out at 6.89%; in experiment [8], 0.96%; in [9], 0.09%; in [10], 7.33%.
